Data: PubChem BioAssay (NCI)
This is part of a sample that, as a whole, favours compounds with a hit. Of some 83,000 tested, about 20% had one in any assay.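 96-well plates, one dose, 48 hours. Percent growth reported; active if below 10.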 Values without a mark were called inactive. Active and inactive are the calls of the source.

How the values were obtained:
Assay in all cases: NCI-60 one-dose screen, 48 h (100 = growth as untreated, 0 = no growth, -100 = all killed)
Conditions in all cases: 10 µM unless noted
SR leukemia = system: SR leukemia
RPMI-8226 leukemia = system: RPMI-8226 leukemia
OVCAR-8 ovarian = system: OVCAR-8 ovarian
OVCAR-5 ovarian = system: OVCAR-5 ovarian
OVCAR-4 ovarian = system: OVCAR-4 ovarian
SK-OV-3 ovarian = system: SK-OV-3 ovarian
IGROV1 ovarian = system: IGROV1 ovarian
OVCAR-3 ovarian = system: OVCAR-3 ovarian
HS 578T breast = system: HS 578T breast
NCI/ADR-RES ovarian = system: NCI/ADR-RES ovarian
T-47D breast = system: T-47D breast
BT-549 breast = system: BT-549 breast
MDA-MB-435 melanoma = system: MDA-MB-435 melanoma
SW-620 colon = system: SW-620 colon
MCF7 breast = system: MCF7 breast
HCT-116 colon = system: HCT-116 colon
HCC-2998 colon = system: HCC-2998 colon
KM12 colon = system: KM12 colon

CN(C)CC1C(=O)O[C@H]2[C@H]1CC/C(COC(=O)NCc1ccc(Cn3c(=O)sn(CCCI)c3=O)cc1)=C\CC[C@@]1(C)O[C@@H]21 (some centres not stated) was tested, and the growth (SR leukemia) was -28.6% (active), the growth (RPMI-8226 leukemia) was -29.7% (active) and the growth (OVCAR-8 ovarian) was -68.2% (active). The growth (OVCAR-5 ovarian) was 105%, the growth (OVCAR-4 ovarian) was 6.44% (active) and the growth (SK-OV-3 ovarian) was 99.5%. For the same compound, the growth (IGROV1 ovarian) was -81.8% (active), the growth (OVCAR-3 ovarian) was -96.4% (active) and the growth (HS 578T breast) was 82.5%. The growth (NCI/ADR-RES ovarian) was 98.8%, the growth (T-47D breast) was -55.5% (active) and the growth (BT-549 breast) was 50.1%. For the same compound, the growth (MDA-MB-435 melanoma) was 20.5%, the growth (SW-620 colon) was -74.9% (active) and the growth (MCF7 breast) was -55.4% (active). The growth (HCT-116 colon) was -73.2% (active), the growth (HCC-2998 colon) was 41% and the growth (KM12 colon) was 105%.

CCCc1cc(CCC)n2nc(N)nc2n1 showed a growth (SR leukemia) of 109%, a growth (RPMI-8226 leukemia) of 104% and a growth (OVCAR-8 ovarian) of 106%. The growth (OVCAR-5 ovarian) was 98.8%, the growth (OVCAR-4 ovarian) was 116% and the growth (SK-OV-3 ovarian) was 105%. For the same compound, the growth (IGROV1 ovarian) was 126%, the growth (OVCAR-3 ovarian) was 121% and the growth (HS 578T breast) was 103%. The growth (NCI/ADR-RES ovarian) was 109%, the growth (T-47D breast) was 110% and the growth (BT-549 breast) was 92.9%. For the same compound, the growth (MDA-MB-435 melanoma) was 110%, the growth (SW-620 colon) was 109% and the growth (MCF7 breast) was 95.6%. It also gave a growth (HCT-116 colon) of 103%, a growth (HCC-2998 colon) of 98.1% and a growth (KM12 colon) of 108%.

In the case of O=C(Oc1ccccc1)c1cc(O)c(O)c(O)c1, the growth (SR leukemia) is reported as 32.9%, the growth (RPMI-8226 leukemia) is reported as 65.7% and the growth (OVCAR-8 ovarian) is reported as 71.4%. For the same compound, the growth (OVCAR-5 ovarian) was 107%, the growth (OVCAR-4 ovarian) was 63.7% and the growth (SK-OV-3 ovarian) was 77.3%. For the same compound, the growth (IGROV1 ovarian) was 76%, the growth (OVCAR-3 ovarian) was 18.1% and the growth (HS 578T breast) was 39.9%. For the same compound, the growth (NCI/ADR-RES ovarian) was 61.1%, the growth (T-47D breast) was 59.7% and the growth (BT-549 breast) was 65.1%. It also gave a growth (MDA-MB-435 melanoma) of 53.3%, a growth (SW-620 colon) of 62.7% and a growth (MCF7 breast) of 79.3%. The growth (HCT-116 colon) was 58.8%, the growth (HCC-2998 colon) was 68.5% and the growth (KM12 colon) was 74.7%.

In the case of CC1OC(C(=O)N2CCN(CCO)CC2)CC1COC1CCCCC1 (configuration not stated), the growth (SR leukemia) is reported as 88% [50 µM], the growth (RPMI-8226 leukemia) is reported as 96.3% [50 µM] and the growth (OVCAR-8 ovarian) is reported as 99.2% [50 µM]. It also gave a growth (OVCAR-5 ovarian) of 104% [50 µM], a growth (OVCAR-4 ovarian) of 104% [50 µM] and a growth (SK-OV-3 ovarian) of 97.9% [50 µM]. For the same compound, the growth (IGROV1 ovarian) was 98% [50 µM], the growth (OVCAR-3 ovarian) was 96.7% [50 µM] and the growth (HS 578T breast) was 87.2% [50 µM]. It also gave a growth (NCI/ADR-RES ovarian) of 93% [50 µM], a growth (T-47D breast) of 94.6% [50 µM] and a growth (BT-549 breast) of 90.2% [50 µM]. The growth (MDA-MB-435 melanoma) was 103% [50 µM], the growth (SW-620 colon) was 101% [50 µM] and the growth (MCF7 breast) was 103% [50 µM]. The growth (HCT-116 colon) was 97% [50 µM], the growth (HCC-2998 colon) was 109% [50 µM] and the growth (KM12 colon) was 101% [50 µM].

In the case of COc1ccc(-c2cn(Cc3ccc4c(Br)cc(Br)c(O)c4n3)nn2)cc1, the growth (SR leukemia) is reported as -23.1% (active), the growth (RPMI-8226 leukemia) is reported as 67.2% and the growth (OVCAR-8 ovarian) is reported as 88.7%. It also gave a growth (OVCAR-5 ovarian) of 95.6%, a growth (OVCAR-4 ovarian) of 96.2% and a growth (SK-OV-3 ovarian) of 108%. For the same compound, the growth (IGROV1 ovarian) was 56.6%, the growth (OVCAR-3 ovarian) was 73.2% and the growth (HS 578T breast) was 109%. It also gave a growth (NCI/ADR-RES ovarian) of 102%, a growth (T-47D breast) of 65.1% and a growth (BT-549 breast) of 111%. It also gave a growth (MDA-MB-435 melanoma) of 89%, a growth (SW-620 colon) of 75.4% and a growth (MCF7 breast) of 67.4%. The growth (HCT-116 colon) was 77.8% and the growth (KM12 colon) was 99.4%.

With CCN1CCN(C(=O)[C@]23CC[C@@H](C)[C@H](C)[C@@H]2C2=CC[C@@H]4[C@@]5(C)C/C(=C/c6ccncc6)C(=O)C(C)(C)[C@@H]5CC[C@@]4(C)[C@]2(C)CC3)CC1 the growth (SR leukemia) was -12.8% (active), the growth (RPMI-8226 leukemia) was -29.5% (active) and the growth (OVCAR-8 ovarian) was 37.4%. It also gave a growth (OVCAR-5 ovarian) of 34.2%, a growth (OVCAR-4 ovarian) of 29.8% and a growth (SK-OV-3 ovarian) of 70.2%. The growth (IGROV1 ovarian) was 29.8%, the growth (OVCAR-3 ovarian) was 11.2% and the growth (HS 578T breast) was 7.21% (active). It also gave a growth (NCI/ADR-RES ovarian) of 27.4%, a growth (T-47D breast) of 27.1% and a growth (BT-549 breast) of 52.2%. For the same compound, the growth (MDA-MB-435 melanoma) was -51.1% (active), the growth (SW-620 colon) was -22.6% (active) and the growth (MCF7 breast) was 4.97% (active). For the same compound, the growth (HCT-116 colon) was -51.9% (active) and the growth (KM12 colon) was 5.49% (active).

Work on O=C(CN1C(=O)NC2NC(=O)NC21)N/N=C/c1cccc([N+](=O)[O-])c1 (configuration not stated) yielded a growth (SR leukemia) of 110%, a growth (RPMI-8226 leukemia) of 110% and a growth (OVCAR-8 ovarian) of 111%. The growth (OVCAR-5 ovarian) was 105%, the growth (OVCAR-4 ovarian) was 105% and the growth (SK-OV-3 ovarian) was 108%. For the same compound, the growth (IGROV1 ovarian) was 103%, the growth (OVCAR-3 ovarian) was 108% and the growth (HS 578T breast) was 107%. The growth (NCI/ADR-RES ovarian) was 101%, the growth (T-47D breast) was 107% and the growth (BT-549 breast) was 102%. The growth (MDA-MB-435 melanoma) was 98.1%, the growth (SW-620 colon) was 105% and the growth (MCF7 breast) was 91.8%. It also gave a growth (HCT-116 colon) of 116% and a growth (KM12 colon) of 104%.

O=C(CNc1ncco1)Nc1ccc(S(=O)(=O)c2ccc(NC(=O)CNc3ncco3)cc2)cc1 was tested, and the growth (SR leukemia) was -0.678% (active), the growth (RPMI-8226 leukemia) was 11.2% and the growth (OVCAR-8 ovarian) was -80.7% (active). It also gave a growth (OVCAR-5 ovarian) of 28.5%, a growth (OVCAR-4 ovarian) of 17.5% and a growth (SK-OV-3 ovarian) of 76.1%. The growth (IGROV1 ovarian) was -10.3% (active), the growth (OVCAR-3 ovarian) was 104% and the growth (HS 578T breast) was -4.97% (active). For the same compound, the growth (NCI/ADR-RES ovarian) was -12.5% (active), the growth (T-47D breast) was 29.3% and the growth (BT-549 breast) was 43.9%. The growth (MDA-MB-435 melanoma) was 3.01% (active), the growth (SW-620 colon) was -82% (active) and the growth (MCF7 breast) was 18.9%. For the same compound, the growth (HCC-2998 colon) was 76.4% and the growth (KM12 colon) was 94.8%.

With CCOC(=O)C1=CCC(n2cc(F)c(=O)[nH]c2=O)O1 (configuration not stated) the growth (SR leukemia) was 99.8%, the growth (RPMI-8226 leukemia) was 105% and the growth (OVCAR-8 ovarian) was 97%. It also gave a growth (OVCAR-5 ovarian) of 119%, a growth (OVCAR-4 ovarian) of 130% and a growth (SK-OV-3 ovarian) of 121%. For the same compound, the growth (IGROV1 ovarian) was 126%, the growth (OVCAR-3 ovarian) was 92.5% and the growth (HS 578T breast) was 116%. It also gave a growth (NCI/ADR-RES ovarian) of 106%, a growth (T-47D breast) of 98.5% and a growth (BT-549 breast) of 107%. It also gave a growth (MDA-MB-435 melanoma) of 110%, a growth (SW-620 colon) of 89.9% and a growth (MCF7 breast) of 93.1%. The growth (HCT-116 colon) was 96.7% and the growth (KM12 colon) was 88.3%.
